Consider eleven compounds from PubChem BioAssay.

For this assay, the target named is Alpha-bungarotoxin (Bungarus multicinctus) (UniProt P60615). Description: alpha-bungarotoxin binders on microarray, profiling panel, artefact control for SMM control protein annotation, biochemical, small-molecule microarray, Alexa647 label, 635/667 nm fluorescence (AID 1117). The note with it: alpha-BTX-A647 binding fluorescence, higher = more signal.
Chain of Alpha-bungarotoxin (Bungarus multicinctus) (P60615 whole entry, looked up): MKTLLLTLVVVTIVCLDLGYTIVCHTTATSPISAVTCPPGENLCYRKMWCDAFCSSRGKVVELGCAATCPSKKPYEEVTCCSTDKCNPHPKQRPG
In turn, `CO[C@H]1O[C@H](CO)[C@@H](OC(=O)Nc2ccc3c(c2)OCO3)[C@H](OC(=O)Nc2ccc3c(c2)OCO3)[C@@H]1OC(=O)Nc1ccc2c(c1)OCO2` had a composite z-score of 1.7.
In the case of `CCOC(=O)C[C@H]1[C@H](OC(=O)c2ccccc2-c2ccccc2)[C@@H](NC(=O)c2ccc3ccccc3c2)c2cc(OCCCO)ccc2N1C(=O)c1ccccc1`, the composite z-score turned out to be 0.789.
Compound `CC(C)[Si]1(C(C)C)OCc2cc(-c3ccc(-c4ccc(Cl)c(Cl)c4)o3)nc(-c3ccccc3)c21` had a composite z-score of -0.597.
In turn, `COc1ccc([C@H]2OC[C@@H]3C[C@H](Cc4ccccc4)C(=O)N32)cc1` showed a composite z-score of 1.59.
Under `COC(=O)C(CC#Cc1ccc2c(c1)[C@]1(C(=O)N2)[C@H](c2ccc(O)cc2)N2[C@H](c3ccccc3)[C@H](c3ccccc3)OC(=O)[C@H]2[C@@H]1C(=O)NC[C@H](O)c1ccccc1)C(=O)OC` stands 0.624.
Under `CC(=O)N1CC2(CC2)CC1c1ccccc1` (stereo unspecified) stands -0.217; under `COc1ccc([Si](C)(C)[C@@H]2[C@@H](CC(=O)N3CCC[C@H]3CO)O[C@]3(C(=O)N(Cc4cccc(N5C(=O)COc6ccccc65)c4)c4ccccc43)[C@H]2C)cc1`, 0.678; under `O=c1cccc(-c2ccc([N+](=O)[O-])cc2)o1`, 0.38.
Regarding `N[C@@H](Cc1ccccc1)C(=O)NCc1cn(Cc2ccccc2)nn1`, the composite z-score amounted to 1.11.
Under `O=C1C2C=CC(C(O)c3cccc(O)c3)N(Nc3ccc([N+](=O)[O-])cc3)C2C(=O)N1c1ccccc1` (stereo unspecified) stands 1.13.
With `CC(C)c1ccc(NN2C(C(O)c3ccc(F)cc3)C=CC3C(=O)N(c4ccccc4)C(=O)C32)cc1` (stereo unspecified), the composite z-score is 1.39.
